ADAM17 inh = inhibitors of human ADAM17. P78536. AID 720648. inhibition, % at 6.95 µM. 370,000 tested, 0.83% active. recombinant ADAM17, EDANS/DABCYL FRET peptide cleavage;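 active means inhibition above the mean of compounds lying between control limits plus 3 SD, set per campaign, cut at about 8.5% in these data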;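 further: 0% = DMSO-only wells as the low control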
ADAM10 inh = inhibits human ADAM10; recombinant ADAM10, EDANS/DABCYL FRET peptide cleavage, 3 h; 370,000 tested, 0.62% active; inhibition, % at 7 µM; O14672; AID 720582;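 active means inhibition above a per-campaign cutoff equal to the mean of compounds falling between control-based bounds plus 3 SD, cut at about 20% in these data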;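 further: 0% = DMSO wells while the 100% control is not disclosed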
NPR1 activator = GC-A (human) enzyme activation; P16066; HEK293 GC-A cells, cGMP TR-FRET, EC30 ANP; 0% at EC30 ANP, 100% saturating ANP; activation, % at 10 µM; 370,000 tested, 0.14% active; in the data active means activation above about 40%
GC-B act = GC-B (human) receptor activation; P20594; HEK293-GC-B cells, CNP EC30, cGMP TR-FRET; 0% at EC30 CNP, 100% saturating CNP; activation, % at 10 µM; 370,000 tested, 0.11% active; AID 1920062;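 active means activation at 10 µM reaching about 35% in either raw or pattern-adjusted values, limit read from the data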
FAS-TE inh = inhibitors of human fatty acid synthase thioesterase domain | P49327 | recombinant FAS-TE, OMFH fluorogenic substrate, fluorescence endpoint | inhibition, % at 15 µM | 360,000 tested, 0.67% active;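 active means compounds whose normalised, plate-corrected inhibition of enzyme fluorescence in the single-dose primary screen is 50% or more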;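 further: 0% = DMSO with enzyme and 100% = substrate without enzyme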
Target sequence (P49327 whole entry, looked up, the tested form may be a part): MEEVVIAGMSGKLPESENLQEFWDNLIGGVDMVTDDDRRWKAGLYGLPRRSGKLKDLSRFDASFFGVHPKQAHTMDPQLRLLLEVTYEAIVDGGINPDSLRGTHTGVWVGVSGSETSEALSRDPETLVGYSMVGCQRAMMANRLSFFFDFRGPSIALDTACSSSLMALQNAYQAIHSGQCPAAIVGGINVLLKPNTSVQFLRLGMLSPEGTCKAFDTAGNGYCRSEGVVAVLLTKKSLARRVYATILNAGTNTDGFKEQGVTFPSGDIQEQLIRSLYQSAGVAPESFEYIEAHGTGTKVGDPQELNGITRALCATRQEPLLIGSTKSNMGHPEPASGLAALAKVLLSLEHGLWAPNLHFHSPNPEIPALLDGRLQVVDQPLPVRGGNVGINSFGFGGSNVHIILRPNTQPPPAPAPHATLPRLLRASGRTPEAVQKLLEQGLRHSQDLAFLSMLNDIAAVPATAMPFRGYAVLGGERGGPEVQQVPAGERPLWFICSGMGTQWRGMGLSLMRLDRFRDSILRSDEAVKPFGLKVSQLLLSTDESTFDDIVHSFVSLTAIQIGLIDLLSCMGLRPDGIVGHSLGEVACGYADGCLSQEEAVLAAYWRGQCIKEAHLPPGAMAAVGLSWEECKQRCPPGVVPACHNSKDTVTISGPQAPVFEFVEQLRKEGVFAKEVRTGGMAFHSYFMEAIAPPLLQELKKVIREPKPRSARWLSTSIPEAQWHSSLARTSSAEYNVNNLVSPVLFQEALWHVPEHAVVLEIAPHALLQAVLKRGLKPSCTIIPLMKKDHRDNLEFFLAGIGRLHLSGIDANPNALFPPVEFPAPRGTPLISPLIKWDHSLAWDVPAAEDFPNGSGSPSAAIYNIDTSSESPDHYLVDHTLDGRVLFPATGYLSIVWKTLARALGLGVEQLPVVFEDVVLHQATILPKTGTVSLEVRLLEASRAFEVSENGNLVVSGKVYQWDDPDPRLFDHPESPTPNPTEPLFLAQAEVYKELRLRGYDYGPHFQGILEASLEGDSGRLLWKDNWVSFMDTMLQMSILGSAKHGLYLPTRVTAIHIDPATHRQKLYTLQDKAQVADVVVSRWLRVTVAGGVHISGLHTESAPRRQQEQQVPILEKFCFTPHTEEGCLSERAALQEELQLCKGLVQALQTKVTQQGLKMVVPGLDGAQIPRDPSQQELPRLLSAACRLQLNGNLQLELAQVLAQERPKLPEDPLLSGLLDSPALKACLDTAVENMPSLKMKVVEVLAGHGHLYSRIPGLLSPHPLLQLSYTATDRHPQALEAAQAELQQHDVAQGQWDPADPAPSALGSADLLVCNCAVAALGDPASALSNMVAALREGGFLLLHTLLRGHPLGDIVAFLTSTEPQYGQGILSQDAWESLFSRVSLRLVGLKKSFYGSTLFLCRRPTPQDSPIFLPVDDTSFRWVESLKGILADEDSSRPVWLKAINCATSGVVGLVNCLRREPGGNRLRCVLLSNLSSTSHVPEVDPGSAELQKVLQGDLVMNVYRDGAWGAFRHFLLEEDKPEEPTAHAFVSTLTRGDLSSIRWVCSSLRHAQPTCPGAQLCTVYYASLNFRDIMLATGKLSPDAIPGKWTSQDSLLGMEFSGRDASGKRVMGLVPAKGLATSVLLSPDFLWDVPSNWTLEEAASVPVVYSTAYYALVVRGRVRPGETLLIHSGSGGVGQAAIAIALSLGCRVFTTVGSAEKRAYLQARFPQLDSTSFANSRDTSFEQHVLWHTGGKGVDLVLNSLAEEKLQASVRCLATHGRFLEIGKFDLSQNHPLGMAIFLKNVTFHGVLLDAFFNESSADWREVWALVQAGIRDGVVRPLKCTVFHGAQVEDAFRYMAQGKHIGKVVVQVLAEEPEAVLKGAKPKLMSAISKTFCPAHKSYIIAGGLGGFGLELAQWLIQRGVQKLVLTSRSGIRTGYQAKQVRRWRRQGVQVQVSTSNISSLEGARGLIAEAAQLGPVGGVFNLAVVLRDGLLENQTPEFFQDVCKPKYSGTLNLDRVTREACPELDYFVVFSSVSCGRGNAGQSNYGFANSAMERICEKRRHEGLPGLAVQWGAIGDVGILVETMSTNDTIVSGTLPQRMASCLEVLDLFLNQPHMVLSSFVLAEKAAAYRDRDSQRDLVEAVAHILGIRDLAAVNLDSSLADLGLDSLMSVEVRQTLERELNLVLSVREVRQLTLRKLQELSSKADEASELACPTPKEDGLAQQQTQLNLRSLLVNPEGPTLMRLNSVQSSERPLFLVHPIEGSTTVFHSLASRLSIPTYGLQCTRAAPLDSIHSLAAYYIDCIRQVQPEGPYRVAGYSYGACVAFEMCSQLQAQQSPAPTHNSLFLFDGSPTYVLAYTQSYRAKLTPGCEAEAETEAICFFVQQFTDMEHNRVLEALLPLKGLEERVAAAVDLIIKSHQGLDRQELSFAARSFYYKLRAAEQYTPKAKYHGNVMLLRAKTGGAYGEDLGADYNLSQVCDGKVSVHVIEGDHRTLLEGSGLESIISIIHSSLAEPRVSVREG
ADAM10 ctr = inhibits human ADAM10 in ADAM17 exosite counter-screen; shares compounds with ADAM17 inh; recombinant ADAM10, EDANS/DABCYL FRET peptide cleavage, 3 h; inhibition, % at 6.95 µM; 2,900 tested, 47% active;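 active means mean inhibition over the triplicate runs exceeds the activity threshold set in the earlier primary screen, cut at about 20% in these data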;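 further: 0% = DMSO wells and 100% = marimastat wells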
ADAM17 confirm = human ADAM17 inhibition, confirmation; shares compounds with ADAM17 inh; recombinant ADAM17, EDANS/DABCYL QFRET peptide cleavage; inhibition, % at 6.95 µM; 2,900 tested, 65% active; AID 743257;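 active means mean inhibition across replicates above the hit cutoff set in the primary screen, cut at about 8.5% in these data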;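 further: 0% = DMSO wells and 100% = marimastat wells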
Active calls of the source: *; . = not tested or not shown. In the library only some 2% were active in any assay of this set; here they are far more common.

SMILES	ADAM17 inh	ADAM10 inh	NPR1 activator	GC-B act	FAS-TE inh	ADAM10 ctr	ADAM17 confirm
O=C(CN1C(=O)[C@@H](Cc2c[nH]c3ccccc23)N=C(c2ccccc2)c2ccccc21)NC1CCCCC1	8	12	-4	-3	.	.	.
O=C(CN1C(=O)CN=C(c2ccccc2)c2cc(Cl)ccc21)NC1CCCCC1	6	0	-11	-13	.	.	.
CCOC(=O)C(O)(c1ccc(NC(=S)NC(=O)c2ccc(Cl)cc2Cl)cc1)C(F)(F)F (centres undefined)	9.6*	18	-3	-2	26	24*	14*
CCOC(=O)C(O)(c1ccc(NC(=S)NC(=O)c2ccc(Cl)cc2Cl)c(C)c1)C(F)(F)F (centres undefined)	15*	29*	0	-3	24	47*	23*
COC(=O)C1=C(c2ccc(-c3ccccc3)c(F)c2)C[C@@H]2CC[C@H]1N2C(=O)NCCc1ccccc1	9.0*	19	-5	-4	36	13	7
COC(=O)C1=C(c2ccccc2OCc2ccccc2)C[C@@H]2CC[C@H]1N2C(=O)NCc1ccc(Cl)cc1	9.7*	19	-8	-10	16	17	11*
C[C@]12CCC(=O)C=C1CC[C@@H]1C2CC[C@]2(C)C(=O)CCC12 (some centres undefined)	9.9*	-3	1	-3	-3	2	2
Oc1ccc(Cl)cc1Cc1ccccc1	8.7*	0	4	0	11	18	7
CCC(NC(=O)OCc1ccccc1)P(=O)(Oc1ccccc1)Oc1ccccc1 (centres undefined)	1	7	-2	-11	.	.	.
Cc1ccc(Cn2nnnc2CN2CCC(n3nnc4cc(C)ccc43)CC2)cc1	9.3*	10	-32	-12	14	4	6
O=C(CNC(=O)OCc1ccccc1)NC(Cc1ccccc1)P(=O)(Oc1ccccc1)Oc1ccccc1 (centres undefined)	4	12	-9	-14	.	.	.
COC(=O)C1=C(c2ccccc2OCc2ccccc2)C[C@@H]2CC[C@H]1N2C(=O)NCc1ccc(N(C)C)cc1	5	14	-3	-2	14	.	.
O=c1[nH]c(=O)n(Cc2ccco2)c(O)c1C=NCc1ccc2c(c1)OCO2	9.3*	-51	2	2	-5	10	4
COC(=O)C1=C(c2ccccc2OCc2ccccc2)C[C@@H]2CC[C@H]1N2C(=O)NCc1ccc(OC)c(OC)c1	12*	16	-1	1	4	6	6
CN1CC[C@@H]2CN[C@H](c3ccccc3Br)C[C@@H]21	-4	-9	-1	4	.	.	.
Nc1ccc(N=Nc2ccccc2)cc1	2	4	10	-9	2	.	.

Compound activity as filed in PubChem.
